Bioassay records from PubChem BioAssay.
FMDV antiviral: antivirals against foot and mouth disease virus. 410,000 compounds, 1.2% hits. FMDV antiviral cell-based qHTS. Potency, µM (series often up to 57.9 µM), inactives show top-dose activity change, negative = inhibition, most hits filed as inhibitors. AID 1159524; calls by dose curve; tested in HEK293T cells; note: read-out not given here; potency is the fitted concentration of half-maximal effect; nearly all actives have a fitted effect of over 45% in size
Lassa entry inh: Lassa virus entry inhibition; Lassa virus pseudotype entry inhibition, cell reporter; Potency, µM (titrated, usually from 37.9 µM), for the others: top-dose activity change, negative = inhibition, hits mostly inhibitors; AID 540256; 300,000 compounds, 1.2% hits; calls by dose curve; tested in HEK293 cells; note: potency is the fitted concentration of half-maximal effect; nearly all actives have a fitted effect of over 50% in size
Giardia FBPA inh-1: inhibitors of Giardia lamblia fructose-1,6-bisphosphate aldolase | 290,000 compounds, 0.71% hits | A8B2U2 | Potency, µM (highest dose often 59.6 µM), for the others: at the highest dose activity, negative = inhibition, most hits filed as inhibitors | purified Giardia FBPA; note: potency is the fitted concentration of half-maximal effect; nearly all actives have a fitted effect of over 55% in size
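40 nM FBPA preincubated 10 min at RT with compound (up to 57.5 uM final), then substrate plus GAPDH/TPI/NAD/arsenate coupling and diaphorase/resazurin added. Fluorescence read after 20 min at RT, 525/598 nm.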
MARV entry inh: inhibitors of Marburg virus binding or cell entry; Marburg virus pseudotyped entry inhibition, cell reporter; Potency, µM (highest dose often 37.8 µM), for inactives: at the highest dose activity change, negative = inhibition, usual class: inhibitors; 300,000 compounds, 1.8% hits; calls by dose curve; tested in HEK293 cells; note: potency is the fitted concentration of half-maximal effect
HCV inhibitor: blocks hepatitis C virus; 340,000 compounds, 3.4% hits; Potency, µM (highest dose often 41.8 µM), inactives show at the top dose activity change, negative = inhibition, actives largely listed as inhibitors; Huh7.5.1 HCVcc-Cre infection, luciferase reporter, 44 h; note: potency is the fitted concentration of half-maximal effect
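1,000 cells/well; 4 h culture; + compound; + HCVcc-Cre (~0.5 moi); 44 h; luciferase substrate, RT 15 min; read 15 sec.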
HCMV antiviral: inhibitors of human cytomegalovirus; HFF cells, HCMV-luciferase reporter, 72 h; active compounds read low; AID 1259415; activity change, negative = inhibition, % at 57.5 µM; 410,000 compounds, 4.5% hits; in the data active = activity change below about -60%; inconclusive = no clear call, values can overlap the other calls; inactive = above about -39%
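Two-dose cell screen: HFF monolayers treated with compounds and infected with luciferase-expressing HCMV at 1 PFU/cell, 72 h at 37C, then lysed for luciferase measurement.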
Giardia growth: inhibitors of Giardia lamblia growth | 1,500 compounds, 5% hits | Giardia lamblia trophozoite growth inhibition | AID 2785 | Potency, µM (doses to about 57.5 µM), for the others: at the highest dose activity change, negative = inhibition, actives largely listed as inhibitors | shares compounds with Giardia FBPA inh-1;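 note: potency is the fitted concentration of half-maximal effect; trophozoites exposed to compound for 48 h at 37 °C; nearly all actives have a fitted effect of over 70% in size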
Mammalian tox: mammalian cytotoxicity of Giardia aldolase inhibitor hits; shares compounds with Giardia FBPA inh-1; mammalian cell viability counter-screen, qHTS; Potency, µM (top dose mostly 57.5 µM), inactives show top-dose viability change, negative = toxicity, usual class: inhibitors; 1,500 compounds, 4% hits; AID 2786;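 note: Chinese hamster ovary cells used as mammalian cytotoxicity surrogate; viability measured as cellular ATP by luminescence; potency is the fitted concentration of half-maximal effect; compound exposure lasted 48 h before reading; nearly all actives have a fitted effect of over 60% in size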
Giardia FBPA inh-2: confirmation of Giardia fructose-bisphosphate aldolase inhibitors | shares compounds with Giardia FBPA inh-1 | purified Giardia aldolase enzyme activity, qHTS | Potency, µM (titrated, usually from 57.5 µM), without a hit: at the highest dose activity change, negative = inhibition, usual class: inhibitors | 1,500 compounds, 5% hits | AID 2787; note: potency is the fitted concentration of half-maximal effect; nearly all actives have a fitted effect of over 45% in size
Rabbit FBPA inh: blocks rabbit muscle aldolase in Giardia aldolase selectivity test. shares compounds with Giardia FBPA inh-1. 1,500 compounds, 4% hits. Rabbit muscle FBPA enzyme inhibition, selectivity counter-screen. Potency, µM (top dose mostly 57.5 µM), for the others: top-dose activity, negative = inhibition, hits mostly inhibitors; note: potency is the fitted concentration of half-maximal effect; nearly all actives have a fitted effect of over 60% in size
Target sequence (P00883 whole entry, looked up): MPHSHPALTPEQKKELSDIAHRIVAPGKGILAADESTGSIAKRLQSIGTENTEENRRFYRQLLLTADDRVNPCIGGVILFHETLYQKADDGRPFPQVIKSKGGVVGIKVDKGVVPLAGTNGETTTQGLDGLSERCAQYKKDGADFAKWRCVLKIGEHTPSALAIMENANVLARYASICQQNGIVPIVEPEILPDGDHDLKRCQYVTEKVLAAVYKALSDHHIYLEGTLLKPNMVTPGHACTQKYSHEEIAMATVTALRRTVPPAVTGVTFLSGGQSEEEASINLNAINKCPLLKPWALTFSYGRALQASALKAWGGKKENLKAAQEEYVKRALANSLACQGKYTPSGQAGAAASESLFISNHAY
GAPDH counter: GAPDH inhibition flagged for Giardia aldolase hits. GAPDH coupling enzyme counterscreen, biochemical, qHTS. AID 2795. Potency, µM (doses to about 57.5 µM), for inactives: top-dose activity change, negative = inhibition, actives largely listed as inhibitors. 1,500 compounds, 6% hits. shares compounds with Giardia FBPA inh-1; note: potency is the fitted concentration of half-maximal effect; nearly all actives have a fitted effect of over 55% in size
* marks the source's active call; other numbers are inactive results; ? = inconclusive; nt = not tested or not shown; [ ] = another dose, or the depositor's remark. Rows were chosen to be rich in hits. Some 8.3% of all compounds tested hit in one or more screens of this group. Unless noted, calls come from the whole dose curve; as a rule, active = well fitted curve in the direction sought with a large enough effect; inconclusive = small, poorly fitted or top-dose-only effect, or another doubt; inactive = no such curve, though single readings can be large; an effect the other way counts as inactive or inconclusive. % is set by controls: 0 for no effect and ±100 for the full control effect.

SMILES	FMDV antiviral	Lassa entry inh	Giardia FBPA inh-1	MARV entry inh	HCV inhibitor	HCMV antiviral	Giardia growth	Mammalian tox	Giardia FBPA inh-2	Rabbit FBPA inh	GAPDH counter
Cc1ccc(C(=O)CC2(O)C(=O)N(Cc3ccccc3Cl)c3ccccc32)o1 (centres undefined)	-16.3%	-9.3%	9.6%	-11.3%	-7.5%	-24.5	nt	nt	nt	nt	nt
Cc1ccc(C(=O)Nc2nc(-c3nnn(-c4cccc(C(F)(F)F)c4)c3C)ns2)cc1	-20.7%	12.3%[46.1 µM]	nt	nt	nt	8.3	nt	nt	nt	nt	nt
COc1ccccc1NS(=O)(=O)c1cc(NC(=O)c2sccc2C)ccc1N1CCCC1	91.1%	-17.6%	14.1µM*	?	17.6%	?	-12.1%[10.4 µM]	-17.5%	?	?	?
O=C(c1ccc(S(=O)(=O)Cc2ccccc2F)c([N+](=O)[O-])c1)N1CCCC1	?	-1.7%	-8.8%	?	3.7%	-4.7	nt	nt	nt	nt	nt
COc1ccc2nc(C)c3c(c2c1)OC(C(C)(Cl)Br)C3 (centres undefined)	?	-19.1%	1.2%	-29.7%[46.1 µM]	-3.9%	?	nt	nt	nt	nt	nt
Cc1cc(C)c(NC(=S)N(CCN(C)C)Cc2cccs2)c(C)c1	1.5%	-7.7%	6.5%	?	10.1%	-15.2	nt	nt	nt	nt	nt
Cc1cc(C)nc(NN2C(=O)C=CC2=O)n1	0.2%	nt	5.01µM*	nt	21.6%	nt	?	-6.0%	0.9%	-1.4%	-1.3%
COc1ccc(NC(=S)NCCCN2CCCC2)cc1Cl	-13.1%	3.6%	8.89µM*	-0.8%[46.1 µM]	7.0%	?	?	31.6µM*	?	2.3%	?
COc1cc(/C=C2\SC(c3ccccc3)=NC2=O)cc(Cl)c1O	?	-17.1%	5.61µM*	?	-11.8%	-11.8	53.9%	4.7%	-25.8%	-26.1%	1.7%
COc1ccc(Nc2nc(N)nc(N)c2S(=O)(=O)c2ccccc2)cc1	-16.8%	-8.4%[46.1 µM]	nt	?	nt	-16.4	nt	nt	nt	nt	nt
Cc1cc2cc(C(c3nnnn3CC3CCCO3)N3CCCc4ccccc43)c(=O)[nH]c2cc1C (centres undefined)	-15.4%	?	3.97µM*	?	0.9%	37.4	1.0%	-4.5%	-13.2%	-2.9%	-19.5%
Cc1cccc(N2C(=O)CSC23C(=O)N(CC(=O)NCc2ccccc2Cl)c2ccccc23)c1 (centres undefined)	-16.0%	-18.5%[46.1 µM]	nt	nt	nt	8.6	nt	nt	nt	nt	nt
Cc1cc(NCc2ccncc2)ccc1Br	10.4%	nt	22.3µM*	nt	15.6%	-18.8	25.6%	-6.2%	-5.3%	-5.8%	1.9%
COc1cccc(-c2coc3ccc(Br)cc3c2=O)c1	nt	nt	6.4%	60.8%[14.2 µM]	nt	nt	nt	nt	nt	nt	nt
COc1ccc(CSc2nnnn2-c2ccccc2)cc1	-8.3%	?	-4.0%	-5.0%	-13.1%	-19.3	nt	nt	nt	nt	nt
O=C(Nc1ncn[nH]1)c1ccccc1O	-0.9%	nt	19.9µM*	nt	16.9%	17.0	?	-2.7%	-12.0%	-3.5%	7.8%
CC1CN(CCCCN2C(=O)c3ccccc3C2=O)CC(C)O1 (centres undefined)	-10.1%	3.2%[46.1 µM]	22.3µM*	9.0%[46.1 µM]	24.0%	-16.7	?	17.9%	1.8%	2.2%	1.5%
O=C(COC(=O)c1cc([N+](=O)[O-])ccc1N1CCOCC1)Nc1ccc(Cl)cc1	?	-20.1%	nt	-12.2%	?	-29.5	nt	nt	nt	nt	nt
